# From article PMC7862700, “An all-to-all approach to the identification of sequence-specific readers for epigenetic DNA modifications on cytosine”
# What was measured:
# Test in all cases: DAPPL (digital affinity profiling via proximity ligation, sequencing); 10 mM Tris-HCl pH 7.5, 50 mM NaCl, 1 mM DTT, 4% glycerol, room temperature, 30 min; GST-TFs on glutathione beads, 16-mer random dsDNA library, 0.1% formaldehyde crosslink after washing; high values mean tight binding
# Conditions in all cases: protein: recombinant; tags: N-terminal GST; dsDNA, one strand shown
# [1] = target: T1, FLI1 (Homo sapiens, UniProt Q01543 1-452)
# T1 sequence: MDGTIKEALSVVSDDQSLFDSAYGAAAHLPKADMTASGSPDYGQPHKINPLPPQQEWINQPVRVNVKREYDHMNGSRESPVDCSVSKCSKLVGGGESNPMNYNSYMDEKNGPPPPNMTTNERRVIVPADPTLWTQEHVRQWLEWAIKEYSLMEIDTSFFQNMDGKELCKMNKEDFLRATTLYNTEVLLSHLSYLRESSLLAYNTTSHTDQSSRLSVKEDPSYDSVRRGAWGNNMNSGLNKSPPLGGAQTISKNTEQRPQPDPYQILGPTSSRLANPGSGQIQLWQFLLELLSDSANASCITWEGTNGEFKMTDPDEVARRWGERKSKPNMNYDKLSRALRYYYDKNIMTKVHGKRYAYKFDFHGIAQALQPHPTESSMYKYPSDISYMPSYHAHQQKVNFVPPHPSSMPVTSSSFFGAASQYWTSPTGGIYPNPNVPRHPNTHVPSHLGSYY
# How it was run: (§1)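 After expression in yeast as GST fusions, human transcription factors were bound to glutathione beads, DNA-barcoded and mixed with a tag-only sample. The pools were incubated with 200 nmole of a 16-mer random double-stranded DNA library in Tris/NaCl/DTT/glycerol buffer (30 min, room temperature), washed and crosslinked with 0.1% formaldehyde. Proximity ligation with BsaI/T4 ligase ran for 1 h at 37 °C, before PCR amplification and sequencing on an Illumina NextSeq500. Binding signal is a hexamer's read frequency for a factor divided by its frequency for the tag-only sample.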
# [2] = target: T2, ELK1 (Homo sapiens, UniProt P19419 1-428)
# T2 sequence: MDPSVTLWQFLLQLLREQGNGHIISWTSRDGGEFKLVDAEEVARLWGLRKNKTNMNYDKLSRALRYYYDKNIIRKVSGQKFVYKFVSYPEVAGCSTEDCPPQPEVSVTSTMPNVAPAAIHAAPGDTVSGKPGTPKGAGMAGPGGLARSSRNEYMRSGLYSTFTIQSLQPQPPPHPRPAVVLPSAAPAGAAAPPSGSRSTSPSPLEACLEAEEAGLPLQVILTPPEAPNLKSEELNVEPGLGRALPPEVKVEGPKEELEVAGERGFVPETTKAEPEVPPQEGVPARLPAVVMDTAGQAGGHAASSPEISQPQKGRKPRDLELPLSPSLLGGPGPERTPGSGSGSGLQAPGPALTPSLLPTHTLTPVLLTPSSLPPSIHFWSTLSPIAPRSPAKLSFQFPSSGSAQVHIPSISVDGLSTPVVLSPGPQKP
# How it was run: as §1
# [3] = target: T3, GABPA (Homo sapiens, UniProt Q06546 1-454)
# T3 sequence: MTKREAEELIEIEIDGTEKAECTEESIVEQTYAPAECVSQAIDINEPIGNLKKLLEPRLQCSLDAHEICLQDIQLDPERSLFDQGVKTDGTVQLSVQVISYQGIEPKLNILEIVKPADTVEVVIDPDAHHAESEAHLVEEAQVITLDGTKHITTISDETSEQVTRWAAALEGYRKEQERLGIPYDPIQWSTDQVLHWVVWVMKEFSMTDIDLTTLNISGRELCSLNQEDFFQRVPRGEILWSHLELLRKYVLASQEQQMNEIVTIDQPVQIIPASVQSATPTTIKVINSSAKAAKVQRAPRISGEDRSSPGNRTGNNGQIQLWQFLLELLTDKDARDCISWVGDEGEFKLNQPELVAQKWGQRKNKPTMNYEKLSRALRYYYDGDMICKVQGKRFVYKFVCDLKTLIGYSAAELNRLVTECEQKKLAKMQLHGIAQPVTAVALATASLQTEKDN
# How it was run: as §1
# [4] = target: T4, ERG (Homo sapiens, UniProt P11308 1-479)
# T4 sequence: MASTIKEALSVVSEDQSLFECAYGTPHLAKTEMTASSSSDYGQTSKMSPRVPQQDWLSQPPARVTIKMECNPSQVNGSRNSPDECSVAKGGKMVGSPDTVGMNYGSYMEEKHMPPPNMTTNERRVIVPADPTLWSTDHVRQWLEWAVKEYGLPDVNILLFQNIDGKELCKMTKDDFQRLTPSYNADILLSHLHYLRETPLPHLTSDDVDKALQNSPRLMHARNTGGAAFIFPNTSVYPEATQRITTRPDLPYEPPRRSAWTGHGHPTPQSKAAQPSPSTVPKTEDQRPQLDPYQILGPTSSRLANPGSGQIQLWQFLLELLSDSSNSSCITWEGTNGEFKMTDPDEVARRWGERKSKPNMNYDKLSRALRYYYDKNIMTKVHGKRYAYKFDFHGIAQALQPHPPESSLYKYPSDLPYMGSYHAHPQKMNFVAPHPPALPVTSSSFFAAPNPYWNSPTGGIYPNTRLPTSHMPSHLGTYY
# How it was run: as §1
# [5] = target: ELF1 (Homo sapiens, UniProt P32519 1-619)
# How it was run: as §1
# [6] = target: T5, EHF (Homo sapiens, UniProt Q9NZC4 1-300)
# T5 sequence: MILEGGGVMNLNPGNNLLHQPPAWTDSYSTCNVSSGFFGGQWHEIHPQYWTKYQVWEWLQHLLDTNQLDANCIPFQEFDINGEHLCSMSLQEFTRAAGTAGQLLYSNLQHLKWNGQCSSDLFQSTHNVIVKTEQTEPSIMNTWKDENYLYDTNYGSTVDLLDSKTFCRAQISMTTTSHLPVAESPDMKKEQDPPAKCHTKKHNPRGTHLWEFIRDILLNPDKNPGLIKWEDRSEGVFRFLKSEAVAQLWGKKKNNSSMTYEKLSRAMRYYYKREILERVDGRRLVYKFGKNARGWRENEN
# How it was run: as §1
# [7] = target: SPI1 (Homo sapiens, UniProt P17947 1-270)
# How it was run: as §1
# [8] = target: SPIB (Homo sapiens, UniProt Q01892 1-262)
# How it was run: as §1
# [9] = target: T6, ELK3 (Homo sapiens, UniProt P41970 1-407)
# T6 sequence: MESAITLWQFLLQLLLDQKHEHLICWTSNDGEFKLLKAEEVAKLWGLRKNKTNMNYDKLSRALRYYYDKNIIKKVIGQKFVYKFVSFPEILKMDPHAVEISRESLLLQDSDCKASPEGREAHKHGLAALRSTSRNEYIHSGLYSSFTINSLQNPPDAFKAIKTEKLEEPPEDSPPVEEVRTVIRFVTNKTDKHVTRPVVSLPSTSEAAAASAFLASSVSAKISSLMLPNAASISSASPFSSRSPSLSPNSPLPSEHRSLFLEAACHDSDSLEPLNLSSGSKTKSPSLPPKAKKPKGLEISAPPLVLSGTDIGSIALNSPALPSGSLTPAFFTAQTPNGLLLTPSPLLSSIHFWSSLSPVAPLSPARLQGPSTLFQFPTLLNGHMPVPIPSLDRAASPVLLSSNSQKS
# How it was run: as §1
# ELF1, sequence (P32519 whole entry): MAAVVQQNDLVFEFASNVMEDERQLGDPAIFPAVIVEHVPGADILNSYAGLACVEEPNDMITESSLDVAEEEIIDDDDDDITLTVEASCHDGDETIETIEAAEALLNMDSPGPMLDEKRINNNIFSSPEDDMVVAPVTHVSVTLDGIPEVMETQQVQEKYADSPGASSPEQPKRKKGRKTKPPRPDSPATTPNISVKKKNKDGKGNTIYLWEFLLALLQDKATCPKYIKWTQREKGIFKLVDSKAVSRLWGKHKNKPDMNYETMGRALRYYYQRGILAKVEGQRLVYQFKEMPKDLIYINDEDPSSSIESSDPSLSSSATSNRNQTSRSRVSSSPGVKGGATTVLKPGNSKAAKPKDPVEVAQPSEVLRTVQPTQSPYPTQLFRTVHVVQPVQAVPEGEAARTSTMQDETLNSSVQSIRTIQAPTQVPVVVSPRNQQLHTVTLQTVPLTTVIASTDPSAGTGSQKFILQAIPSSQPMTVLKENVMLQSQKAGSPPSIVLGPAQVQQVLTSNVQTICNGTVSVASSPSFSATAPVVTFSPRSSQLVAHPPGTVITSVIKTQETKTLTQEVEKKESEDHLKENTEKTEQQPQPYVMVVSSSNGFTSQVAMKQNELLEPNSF
# SPIB, sequence (Q01892 whole entry): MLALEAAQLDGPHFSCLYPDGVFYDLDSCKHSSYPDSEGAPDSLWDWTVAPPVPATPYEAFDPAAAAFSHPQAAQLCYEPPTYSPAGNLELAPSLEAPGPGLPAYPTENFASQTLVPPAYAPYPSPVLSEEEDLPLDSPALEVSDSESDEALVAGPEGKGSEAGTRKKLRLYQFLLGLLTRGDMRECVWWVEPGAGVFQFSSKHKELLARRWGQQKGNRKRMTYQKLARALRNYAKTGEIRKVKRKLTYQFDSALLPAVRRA
Sequence,binding signal [1],binding signal [2],binding signal [3],binding signal [4],binding signal [5],binding signal [6],binding signal [7],binding signal [8],binding signal [9]
GGCCTT,"1.17 fold enrichment (6-mer frequency, TF over GST control)","1.18 fold enrichment (6-mer frequency, TF over GST control)","1.29 fold enrichment (6-mer frequency, TF over GST control)","1.16 fold enrichment (6-mer frequency, TF over GST control)","1.09 fold enrichment (6-mer frequency, TF over GST control)","1.13 fold enrichment (6-mer frequency, TF over GST control)","1.18 fold enrichment (6-mer frequency, TF over GST control)","1.19 fold enrichment (6-mer frequency, TF over GST control)","1.17 fold enrichment (6-mer frequency, TF over GST control)"
ATATGC,"1.09 fold enrichment (6-mer frequency, TF over GST control)","1.15 fold enrichment (6-mer frequency, TF over GST control)","1.15 fold enrichment (6-mer frequency, TF over GST control)","1.13 fold enrichment (6-mer frequency, TF over GST control)","1.1 fold enrichment (6-mer frequency, TF over GST control)","1.08 fold enrichment (6-mer frequency, TF over GST control)","1.16 fold enrichment (6-mer frequency, TF over GST control)","1.07 fold enrichment (6-mer frequency, TF over GST control)","1.05 fold enrichment (6-mer frequency, TF over GST control)"
AACTAA,"1.39 fold enrichment (6-mer frequency, TF over GST control)","1.27 fold enrichment (6-mer frequency, TF over GST control)","1.38 fold enrichment (6-mer frequency, TF over GST control)","1.33 fold enrichment (6-mer frequency, TF over GST control)","1.42 fold enrichment (6-mer frequency, TF over GST control)","1.42 fold enrichment (6-mer frequency, TF over GST control)","1.38 fold enrichment (6-mer frequency, TF over GST control)","1.41 fold enrichment (6-mer frequency, TF over GST control)","1.4 fold enrichment (6-mer frequency, TF over GST control)"
TATCCT,"1.7 fold enrichment (6-mer frequency, TF over GST control)","1.79 fold enrichment (6-mer frequency, TF over GST control)","1.71 fold enrichment (6-mer frequency, TF over GST control)","1.9 fold enrichment (6-mer frequency, TF over GST control)","1.73 fold enrichment (6-mer frequency, TF over GST control)","1.81 fold enrichment (6-mer frequency, TF over GST control)","1.74 fold enrichment (6-mer frequency, TF over GST control)","1.8 fold enrichment (6-mer frequency, TF over GST control)","1.76 fold enrichment (6-mer frequency, TF over GST control)"
CTCCCG,"1.61 fold enrichment (6-mer frequency, TF over GST control)","1.56 fold enrichment (6-mer frequency, TF over GST control)","1.62 fold enrichment (6-mer frequency, TF over GST control)","1.54 fold enrichment (6-mer frequency, TF over GST control)","1.57 fold enrichment (6-mer frequency, TF over GST control)","1.75 fold enrichment (6-mer frequency, TF over GST control)","1.45 fold enrichment (6-mer frequency, TF over GST control)","1.62 fold enrichment (6-mer frequency, TF over GST control)","1.58 fold enrichment (6-mer frequency, TF over GST control)"
AGCTTC,"1.64 fold enrichment (6-mer frequency, TF over GST control)","1.86 fold enrichment (6-mer frequency, TF over GST control)","1.71 fold enrichment (6-mer frequency, TF over GST control)","1.83 fold enrichment (6-mer frequency, TF over GST control)","1.66 fold enrichment (6-mer frequency, TF over GST control)","1.83 fold enrichment (6-mer frequency, TF over GST control)","1.74 fold enrichment (6-mer frequency, TF over GST control)","1.78 fold enrichment (6-mer frequency, TF over GST control)","2.06 fold enrichment (6-mer frequency, TF over GST control)"
TGAATA,"1.05 fold enrichment (6-mer frequency, TF over GST control)","1.11 fold enrichment (6-mer frequency, TF over GST control)","1.2 fold enrichment (6-mer frequency, TF over GST control)","1.08 fold enrichment (6-mer frequency, TF over GST control)","1.1 fold enrichment (6-mer frequency, TF over GST control)","1.12 fold enrichment (6-mer frequency, TF over GST control)","1.08 fold enrichment (6-mer frequency, TF over GST control)","1.05 fold enrichment (6-mer frequency, TF over GST control)","1.06 fold enrichment (6-mer frequency, TF over GST control)"
TTTAAA,"1.27 fold enrichment (6-mer frequency, TF over GST control)","1.26 fold enrichment (6-mer frequency, TF over GST control)","1.19 fold enrichment (6-mer frequency, TF over GST control)","1.2 fold enrichment (6-mer frequency, TF over GST control)","1.29 fold enrichment (6-mer frequency, TF over GST control)","1.21 fold enrichment (6-mer frequency, TF over GST control)","1.31 fold enrichment (6-mer frequency, TF over GST control)","1.17 fold enrichment (6-mer frequency, TF over GST control)","1.32 fold enrichment (6-mer frequency, TF over GST control)"
